Screening results: PubChem, Broad Institute
C diff HTS = blocks growth of Clostridium difficile; 0.25% of 86,000 active; growth activity, negative = inhibition, % at 16 µg/mL (by protocol); Clostridium difficile clinical isolate growth, OD600, 24 h; active compounds read low; AID 1259249;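 active = mean growth activity at or below -80% and every replicate also at or below -80%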;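 note: 0% = DMSO wells and -100% = levofloxacin 16 µg/mL wells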
Numbers without * were called inactive; ! = a repeat was not active. Many of the other results were omitted from the sample, so hits are more common in it than they were.

SMILES	C diff HTS
CCCNC(=O)C[C@@H]1CC[C@H]2[C@@H](COC[C@@H](O)CN2C(=O)Nc2cccc(Cl)c2)O1	22
CO[C@@H]1CN(C)C(=O)c2cc(NC(=O)Nc3ccccc3)ccc2OC[C@@H](C)NC[C@@H]1C	0
CC(C)CC#Cc1cnc2c(c1)C(=O)N([C@H](C)CO)C[C@@H](C)[C@@H](CN(C)C(=O)c1cccc(F)c1)O2	-4
C/C=C/c1ccc(C2[C@H]3CNC[C@@H]2N3C(=O)Nc2cccc(Cl)c2)cc1 (some centres not stated)	46
C[C@H](CO)N1C[C@H](C)[C@@H](CN(C)CC2CC2)Oc2ccc(NC(=O)Cn3cnnn3)cc2CC1=O	-1
CC=Cc1ccc2n(c1=O)C[C@H]1[C@H](CO)[C@@H](C(=O)NCCC)N(C(=O)CC)[C@@H]21 (mixture of isomers)	-2
C[C@@H]1CN([C@@H](C)CO)C(=O)c2cccc(NC(=O)Nc3ccc(F)cc3)c2O[C@@H]1CN(C)Cc1ccc(-c2ccccc2)cc1	-93*
N#Cc1ccc(-c2ccc(C3[C@@H]4CN(Cc5ccccc5F)C[C@H]3N4)cc2)cc1 (some centres not stated)	44
CS(=O)(=O)N1CC2(C1)[C@@H](c1ccccc1)[C@H](CO)N2Cc1ccc(F)cc1	2
CN1CCN(C(=O)C[C@@H]2C=C[C@@H](NC(=O)c3ccc4c(c3)OCO4)[C@@H](CO)O2)CC1	4
O=C(Nc1ccccc1)N1C[C@@H]2N[C@H](C1)C2c1ccc(-c2ccccc2)cc1 (some centres not stated)	62
CC(C)NC(=O)Nc1ccc2c(c1)C(=O)N([C@H](C)CO)C[C@@H](C)[C@H](CN(C)CC1CC1)OCCCC[C@@H](C)O2	-2
COc1ccc(NC(=O)N2CC[C@@H]3[C@@H](CO)N(C)c4ccc(Br)cc4[C@@H]32)cc1	16
C[C@H]1CN([C@@H](C)CO)S(=O)(=O)c2ccc(-c3cccc(C#N)c3)cc2O[C@H]1CN(C)C(=O)c1ccncc1	0
Cc1ccc(-c2ccc(C3[C@@H]4CN(C(=O)Nc5ccc(C(F)(F)F)cc5)C[C@H]3N4)cc2)cc1 (some centres not stated)	-92*!
COc1ccc(NC(=O)N2CC[C@@H]3[C@@H](CO)N(C)c4ccc(-c5ccc(F)cc5)cc4[C@@H]32)cc1	42
CO[C@H]1CN(C)C(=O)c2cc(NC(=O)Nc3ccc(Cl)c(Cl)c3)ccc2OC[C@H](C)NC[C@@H]1C	-97*
CN1CCN(C(=O)C[C@H]2C=C[C@@H](NC(=O)c3ccc4c(c3)OCO4)[C@@H](CO)O2)CC1	-5
O=C(c1ccc(F)cc1)N1C[C@@H]2N[C@H](C1)C2c1ccc(/C=C/c2ccccc2)cc1 (some centres not stated)	-99*!
Cc1cccc(-c2ccc([C@H]3[C@H](CO)N4C(=O)CN(C(=O)c5ccccc5)C[C@@H]34)cc2)c1	-4
C[C@H](CO)N1C[C@H](C)[C@H](CN(C)C(=O)Nc2ccc(C(F)(F)F)cc2)Oc2c(NC(=O)CCCCCC(=O)Nc3ccccc3N)cccc2C1=O	-12
c1ncc(-c2ccc(C3[C@@H]4CN(Cc5ccc6c(c5)OCO6)C[C@H]3N4)cc2)cn1 (some centres not stated)	-3
C[C@@H]1CN([C@@H](C)CO)C(=O)c2cc(NC(=O)Nc3ccc(C(F)(F)F)cc3)ccc2O[C@@H](C)CCCCO[C@H]1CN(C)CC1CCCCC1	-107*
COc1cc(CN2C[C@@H]3N[C@H](C2)C3c2ccc(-c3cccc(OC)c3)cc2)cc(OC)c1 (some centres not stated)	47
COc1ccc2c3c([nH]c2c1)[C@H](CO)N(S(C)(=O)=O)CC31CCN(C(=O)CN(C)C)CC1	1
SMILES	C diff HTS
Cc1ccc(-c2ccc([C@@H]3[C@@H](CO)N4CCCCN(S(=O)(=O)c5cccc(C)c5)C[C@H]34)cc2)cc1	64
CCC(=O)N1CC2(C1)CN(C(=O)Nc1ccccc1F)[C@H](CO)c1[nH]c3cc(OC)ccc3c12	3
CCCNC(=O)[C@H]1[C@H](CO)[C@H]2Cn3c(ccc(-c4cccc(OC)c4)c3=O)[C@@H]1N2CC	-2
COc1ccc2c3c([nH]c2c1)[C@@H](CO)N(C(=O)NC(C)C)CC31CCN(Cc2ccccc2)CC1	2
COc1ccccc1NC(=O)N1C[C@@H]2N[C@H](C1)C2c1ccc(-c2cccc(C#N)c2)cc1 (some centres not stated)	3
CO[C@H]1CN(C)C(=O)c2ccc(NC(=O)Nc3cc(Cl)cc(Cl)c3)cc2OC[C@H](C)NC[C@@H]1C	71
C[C@@H]1CN([C@@H](C)CO)C(=O)c2cc(NC(=O)CCN3CCOCC3)ccc2O[C@@H]1CN(C)Cc1ccncc1	-5
O=C(c1cccc(F)c1)N1C[C@H]2[C@@H](c3ccccc31)[C@H](CO)N2C(=O)C1CCOCC1	-4
C[C@@H]1CN([C@H](C)CO)C(=O)c2cccc(NC(=O)Nc3ccc(C(F)(F)F)cc3)c2O[C@@H]1CN(C)Cc1ccc(Oc2ccccc2)cc1	-25
COc1ccc(CN(C)C[C@H]2OCCCC[C@@H](C)Oc3ccc(NC(=O)Nc4ccc(C(F)(F)F)cc4)cc3C(=O)N([C@@H](C)CO)C[C@@H]2C)cc1	-101*
O=C(Nc1ccc(Cl)cc1)N1[C@@H]2CNC[C@H]1C2c1ccc(-c2ccccc2)cc1 (some centres not stated)	-3
CO[C@@H]1CN(C)C(=O)c2ccc(NC(=O)Nc3ccc(F)cc3)cc2OC[C@H](C)NC[C@@H]1C	-2
C[C@@H]1CN([C@@H](C)CO)C(=O)c2cccc(NC(=O)Nc3ccccc3)c2O[C@@H]1CN(C)Cc1ccc(-c2ccccc2)cc1	-102*
C[C@@H]1CN([C@H](C)CO)C(=O)c2cc(NC(=O)Nc3ccc(C(F)(F)F)cc3)ccc2O[C@@H](C)CCCCO[C@@H]1CN(C)CC1CCCCC1	-63
O=C(C1CCC1)N1CC2(C1)[C@@H](c1ccccc1)[C@H](CO)N2C(=O)c1ccccn1	1
O=S(=O)(c1ccc(F)cc1)N1C[C@@H]2N[C@H](C1)C2c1ccc(/C=C/c2ccccc2)cc1 (some centres not stated)	-99*!
Fc1cccc(-c2ccc(C3[C@@H]4CN(Cc5ccccc5F)C[C@H]3N4)cc2)c1 (some centres not stated)	-101*
O=C(c1ccncc1)N1C[C@@H]2N[C@H](C1)C2c1ccc(/C=C/c2ccccc2)cc1 (some centres not stated)	-1
O=C(C[C@@H]1CC[C@@H]2[C@H](COC[C@H](O)CN2C(=O)Nc2ccc(Cl)c(Cl)c2)O1)NCc1ccc(F)cc1	-96*
CO[C@H]1CN(C)C(=O)c2cc(NC(=O)Nc3ccccc3)ccc2OC[C@@H](C)NC[C@H]1C	-1
O=C(NCC[C@H]1CC[C@H](NC(=O)C2CC2)[C@H](CO)O1)Nc1ccc(Cl)cc1	2
COc1ccc(NC(=O)N2CC[C@@H]3[C@H]2c2cc(Br)ccc2N(C)[C@@H]3CO)cc1	-100*
